Shown is part of a subset that was picked to be rich in hits.
Dicer inh – inhibitors of Dicer pre-microRNA processing, primary screen, biochemical, cat-ELCCA, chemiluminescence; cat-ELCCA pre-miR-21 Dicer processing; hits give high values; z-score at 25 µM; Endoribonuclease Dicer (Homo sapiens), Q9UPY3; AID 1347074, 2019; hit rate 6% among 47,000; in the data active means z-score above about 3, passing the limit was not always enough;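 further: plate controls were vehicle for no effect and no enzyme for full effect; higher signal means more uncleaved substrate so more Dicer inhibition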
* = called active by the depositor.

SMILES	Dicer inh
COC(=O)c1nc2nc(C)cc(C)n2n1	2.8
COC(=O)C1=C(C)NC2=C(C(=O)c3ccccc32)C1c1cccs1 (configuration not stated)	-6.3
CNC[C@H](O)c1cccc(O)c1	-0.43
Cc1ccc2c(c1)CCCN2C(=O)c1scc(S(=O)(=O)c2ccc(Cl)cc2)c1C	-1.7
Cc1cc(C(F)(F)F)nn1Cc1ccc(C(=O)O)cc1	1.9
CC(=O)N1N=C(c2ccc(Br)cc2)OC1c1ccc(F)cc1 (configuration not stated)	3.2*
CC(=O)Nc1ccc(S(=O)(=O)Nc2ccccc2N2CCOCC2)cc1Cl	2.2
Cc1ccc(OCCN2C(=O)C(=O)c3cc(C)ccc32)cc1	3.1*
C[C@H]1c2cccc(O)c2C(O)=C2C(=O)[C@]3(O)C(O)=C(C(N)=O)C(=O)[C@@H](N(C)C)[C@@H]3[C@@H](O)[C@@H]21	-0.88
C=CCN1C(=O)C2(/C(=C(/O)c3ccc(C)cc3)C(=O)C(=O)N2CCCOC)c2ccccc21 (configuration not stated)	0.49
Cc1nc(-c2ccc(Cl)cc2)cs1	2.6
Cc1nnc2c(N3CCOCC3)nc3ccccc3n12	-0.14
COc1ccccc1OCCSc1nc2ncnc(N)c2[nH]1	-0.36
CC1=C(C(=O)Nc2cccc(F)c2)C(c2ccsc2)C2=C(CC(C)(C)CC2=O)N1 (configuration not stated)	3.7*
Cn1c(SCC(=O)Nc2c(C#N)cnn2-c2ccccc2)nnc1-c1ccncc1	0.47
O=S(=O)(Nc1ccccc1N1CCOCC1)c1ccc(S(=O)(=O)c2ccccc2)s1	0.33
CCOC(=O)c1cnc(NC(=O)CSc2nnc3sc4ccccc4n23)s1	4.3*
CCCC(=O)Oc1ccc2c(=O)c(-c3ccc(OC)c(OC)c3)c(C(F)(F)F)oc2c1	0.89
CC(=O)Nc1ccc(S(=O)(=O)Oc2c(Cl)cc(C)cc2Cl)cc1	4.5*
COc1ccc(CN2CCN(Cc3ccc4c(c3)OCO4)CC2)cc1OCc1ccccc1	-0.02
CC1CCN(C(=O)Cn2nnc3sc4c(c3c2=O)CCCC4)CC1	3.5*
Nc1cc(Cl)ccc1C(=O)N1CCSCC1	-0.56
O=c1oc(-c2ccc(Br)cc2)nc2ccccc12	3*
O=S(=O)(NCCN1CCCC1)c1cccc2nsnc12	-0.73
CCc1ccc(C2c3c(oc4ccccc4c3=O)C(=O)N2c2ccccn2)cc1 (configuration not stated)	2
SMILES	Dicer inh
CC(C)(C)C(=O)NC(=O)Nc1cc(C(F)(F)F)cc(C(F)(F)F)c1	1.8
Cc1c(Br)sc2sc(-c3ccn(C)n3)c(C)c12	2.2
Cc1nc2ccccc2n1CCN1CCOCC1	-0.46
Nc1ncnc2sc3c(c12)CCCCC3	1.7
Nc1cccc(-c2csc(N)n2)c1	-1.3
O=C(CN1C2=NCCN2c2ccccc21)c1ccc(F)cc1	-0.27
COc1cccc2ccc(=O)n(C)c12	2.1
CCC(C)NC(=O)CN1C(=O)NC2NC(=O)NC21 (configuration not stated)	4.5*
O=C(CSc1nccc(-c2cccs2)n1)c1cc(-c2ccc(Cl)c(Cl)c2)no1	4*
O=C1C(=O)N(Cc2cccnc2)C(c2ccc(Br)cc2)/C1=C(\O)c1ccc(F)cc1 (configuration not stated)	1.3
O=C(CSc1ssc(=S)c1-c1ccccc1)c1cccc([N+](=O)[O-])c1	-0.48
Cc1ccc(/C(O)=C2\C(=O)C(=O)N(CCCN3CCOCC3)C2c2ccco2)cc1 (configuration not stated)	3.3*
Cc1c(Cl)cccc1-n1ncnc1-c1ccc2c(c1)OCO2	1.2
O=C(Nc1ccc(Cl)cc1)OCc1cccc(COC(=O)Nc2ccc(Cl)cc2)c1F	0.87
COC(=O)C1=C(C)NC2=C(C(=O)CC(C)(C)C2)C1c1cccc(F)c1 (configuration not stated)	-0.96
CC(=O)O/N=C(\N)c1nccnc1Sc1ccc(Cl)cc1	-1.1
Cc1ccc(Oc2ncccc2[N+](=O)[O-])c([N+](=O)[O-])n1	0.53
CC(C)(C)c1cc2nc(-c3ccccc3)cc(=O)n2[nH]1	-1.1
COC(=O)Cn1c(=O)oc2ccccc21	-0.07
O=C(CCN(Cc1ccco1)S(=O)(=O)c1ccc(Cl)cc1)NNC(=O)c1ccc(Cl)cc1	0.5
CCOC(=O)Cc1csc(N2C(=O)c3ccccc3C2=O)n1	-1
CC12CN3CC(C)(CN(C1)C3c1ccccc1Cl)C2 (configuration not stated)	0.7
CC(C)CCOC(=O)C1(C(=O)OCCC(C)C)CC2(COC(c3ccccc3)OC2)C1	-0.56
CS(=O)(=O)Nc1ccc(S(=O)(=O)Nc2ncccn2)cc1	-4.6
CC1(C)CC(=O)C2=C(C1)Nc1ccccc1NC2c1ccccc1F (configuration not stated)	-0.61
SMILES	Dicer inh
CC(=O)Nc1ccc(S(=O)(=O)Oc2ccccc2Cl)cc1	-1.1
CCc1nc(N)ncc1-c1nnnn1-c1ccccc1	-1.1
COCCCNc1nc2c(c(=O)n(C)c(=O)n2C)n1Cc1ccc(Br)cc1	1.4
CCn1cc(C(=O)O)c(=O)c2cc(F)c(N3CCN(S(=O)(=O)c4ccc(Cl)cc4)CC3)cc21	3.5*
c1ccc2c(c1)ncn2CN1CCCCC1	1.4
CCOC(=O)c1noc(C)c1-c1csc(-c2ccc(Cl)cc2)n1	0.52
CN(C)C(=O)c1ccc(-c2cc(C(F)(F)F)nn2C)s1	-0.27
COc1ccc(Cc2nc(S(=O)(=O)c3ccc(C)cc3)c(N3CCOCC3)o2)cc1	2.5
COC(=O)c1sc(C(C)(C)C)cc1NC(=O)NC(=O)c1ccccc1Cl	0.94
CN1CCN(C(=O)Oc2ccccc2)CC1	3.8*
Cc1cc(S(=O)(=O)n2cccc2)c(Cl)cc1Cl	-1.6
Cc1ccc(C2CC(C(F)(F)F)n3ncc(C(=O)O)c3N2)cc1 (configuration not stated)	0.54
CCn1c(SCC(=O)c2ccccc2)nc2sc3c(c2c1=O)CCC3	-1
O=C(NNC(=S)Nc1ccc(F)cc1)c1ccccc1Cl	4.7*
COc1ccc2c(c1)sc(/C=C/c1ccc(O)cc1)[n+]2C	-1.2
Cc1c(C#N)c(N)n(CCCn2cccn2)c1C	0.26
COc1ccc(-c2nnc(SC)o2)cc1	2.4
COc1ccc(OCCC(=O)NN)cc1	3.3*
CSc1ccc(OS(=O)(=O)c2ccc(C)c(F)c2C)cc1	-0.54
O=C1c2cccc([N+](=O)[O-])c2C(=O)N1c1ccc(OC(F)(F)F)cc1	-0.86
COc1ccc(C2c3c(oc4ccccc4c3=O)C(=O)N2c2ccccn2)cc1OC (configuration not stated)	1.8
C=CCSc1n[nH]c(=O)n1-c1ccc(OCc2ccccc2)cc1	-0.84
O=C(CN1C(=O)c2cccc3cccc(c23)C1=O)N1CCOCC1	0.47
O=C(NCc1ccc(-n2cccn2)cc1)c1cnn2c1NC(c1ccco1)CC2C(F)(F)F (configuration not stated)	1.8

Screens as filed in PubChem BioAssay.
